From PubChem BioAssay
This is one part of a sample in which hits are shown more often than they occur.
aSyn yeast rescue = alpha-synuclein toxicity suppression in yeast | AID 1347070 | hit rate 0.02% among 94,000 | Potency, µM (top dose mostly 46.1 µM), actives largely listed as activators | S. cerevisiae alpha-synuclein toxicity rescue, BacTiter-Glo growth, 24 h; active means well fitted activation curve with a large enough effect; further: 0% is about no effect
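Growth restoration measured by BacTiter-Glo luminescence after 24 hr at 30 deg C; alpha-synuclein yeast, raffinose-pregrown to mid-log, were added at OD600=0.02 in galactose medium onto pinned compounds.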
An asterisk follows results filed as active. Potency means the concentration at half of the fitted maximal effect.

O=C1CN=C(c2ccccc2)c2cc(Cl)ccc2N1Cc1ccc(Cl)cc1 was read as aSyn yeast rescue inactive.
Screening COc1ccc(NC(=O)CN2C(=O)CN=C(c3ccccc3)c3ccccc32)c(OC)c1 returned aSyn yeast rescue inactive.
`CCc1cccc(NC(=O)CN2C(=O)CN=C(c3ccccc3F)c3cc(Cl)ccc32)c1` gave aSyn yeast rescue 20µM*.
`Cc1cccc(CN2C(=O)CN=C(c3ccccc3)c3cc(Cl)ccc32)c1` gave aSyn yeast rescue inactive.
Screening O=C(COc1cc(Cl)ccc1Cl)Nc1ccc(Cl)cc1C(=O)c1ccccc1 returned aSyn yeast rescue inactive.
